The source made the active and inactive calls.

One assay concerns the target Albumin (Bos taurus) (UniProt P02769). Kind of assay: compounds binding labelled BSA control protein – biochemical, small-molecule microarray, Alexa647 label, 635/667 nm fluorescence, artefact control for SMM control protein annotation, profiling panel (AID 1118).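 Also: score merges 667 nm emission intensity and signal-to-noise per printed compound spot.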 Conditions: BSA-A647 binding, fluorescence 635 nm, higher = more signal.
The nature of assay [1]: probe aXIP binding to arrayed compounds – biochemical, NeuroSMM set, 635/667 nm fluorescence, primary screen (AID 1119).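 Also: probe is the protein aXip251-270 applied at 1 µg/mL to compound-printed slides; binding of probe to printed compounds measured as 667 nm fluorescence plus signal to noise.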 As to conditions: small-molecule microarray, higher = more signal, called active from +8 up or from −8 down.
Assay [2] is described as follows: probe aNOTCH3 binding on compound microarray – biochemical, small-molecule microarray, 635/667 nm fluorescence, primary screen (AID 1120).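 Also: probe is a biotin-tagged antibody raised against NOTCH3 rather than NOTCH3 protein; score merges spot fluorescence near 667 nm with spot signal to noise.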 Conditions: higher = more signal.
Assay [3] in a line: probe aNOTCH2 binding on compound microarray – biochemical, small-molecule microarray, 635/667 nm fluorescence, primary screen (AID 1121).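 Also: score merges feature fluorescence read at 667 nm with its signal to noise.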 Conditions: higher = more signal.
In assay [4] the target is Carbonic anhydrase 2 (Homo sapiens) (UniProt P00918). Kind of assay: compounds binding carbonic anhydrase 2 – biochemical, small-molecule microarray, Alexa647-labelled CAII, profiling panel (AID 1122). Conditions: CAII-A647 binding fluorescence, higher = more signal.
Assay [5] can be described thus: COS7 lysate on small-molecule microarray, probe aHis, 635 nm (AID 1123).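 Also: z-score combines 667nm fluorescence intensity with signal-to-noise per printed compound spot.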 Conditions: COS7 cell lysate, fluorescence, higher = more signal.
Assay [6] in a line: probe aLAP1 signal on lysate-treated microarray – cell lysate, small-molecule microarray, COS7 lysate, primary screen (AID 1124).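 Also: lysate comes from COS7 cells expressing LAP1 and is applied at 0.3 µg/mL; score merges spot fluorescence near 667 nm with signal-to-noise over triplicate slides.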 Conditions: probe aLAP1, fluorescence, higher = more signal.
In the next assay the test system is Sam68 (KHDRBS1). Kind of assay: compounds binding KHDRBS1 protein – biochemical, small-molecule microarray, 635 nm fluorescence, primary screen (AID 1125).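 Also: score merges 667 nm channel intensity with signal to noise over triplicate slides.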 As to conditions: higher = more signal.
Assay [7] has as its system Chordin-like protein 2 (CHRDL2). Kind of assay: compounds binding chordin-like 2 – biochemical, small-molecule microarray, 635 nm fluorescence, primary screen (AID 1126).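 Also: printed compound slides probed with Chrdl2 protein at 4 µg/mL for 1 h at 4 C; score merges 667 nm emission intensity with signal to noise over three replicate slides.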 As to conditions: fluorescence 635 nm, higher = more signal.
For assay [8], the target named is Concanavalin-A (Canavalia ensiformis) (UniProt P02866). Put plainly: compounds binding concanavalin A lectin – biochemical, small-molecule microarray, Alexa647 label, 635 nm, artefact control for SMM control protein annotation, primary screen (AID 1127).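 Also: z combines 667 nm emission intensity with signal-to-noise across three replicate slides.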 Conditions: ConA-A647 binding fluorescence, higher = more signal.
Sequence of Concanavalin-A (Canavalia ensiformis) (P02866 whole entry, looked up): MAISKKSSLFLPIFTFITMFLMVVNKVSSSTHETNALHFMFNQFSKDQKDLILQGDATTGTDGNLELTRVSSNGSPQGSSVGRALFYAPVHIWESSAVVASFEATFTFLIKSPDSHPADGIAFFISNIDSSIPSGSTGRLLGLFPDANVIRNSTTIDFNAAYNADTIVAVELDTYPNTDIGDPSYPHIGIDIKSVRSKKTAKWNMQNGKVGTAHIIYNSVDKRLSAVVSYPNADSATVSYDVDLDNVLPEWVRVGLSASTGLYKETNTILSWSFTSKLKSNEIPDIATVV

Sequence of Albumin (Bos taurus) (P02769 whole entry, looked up): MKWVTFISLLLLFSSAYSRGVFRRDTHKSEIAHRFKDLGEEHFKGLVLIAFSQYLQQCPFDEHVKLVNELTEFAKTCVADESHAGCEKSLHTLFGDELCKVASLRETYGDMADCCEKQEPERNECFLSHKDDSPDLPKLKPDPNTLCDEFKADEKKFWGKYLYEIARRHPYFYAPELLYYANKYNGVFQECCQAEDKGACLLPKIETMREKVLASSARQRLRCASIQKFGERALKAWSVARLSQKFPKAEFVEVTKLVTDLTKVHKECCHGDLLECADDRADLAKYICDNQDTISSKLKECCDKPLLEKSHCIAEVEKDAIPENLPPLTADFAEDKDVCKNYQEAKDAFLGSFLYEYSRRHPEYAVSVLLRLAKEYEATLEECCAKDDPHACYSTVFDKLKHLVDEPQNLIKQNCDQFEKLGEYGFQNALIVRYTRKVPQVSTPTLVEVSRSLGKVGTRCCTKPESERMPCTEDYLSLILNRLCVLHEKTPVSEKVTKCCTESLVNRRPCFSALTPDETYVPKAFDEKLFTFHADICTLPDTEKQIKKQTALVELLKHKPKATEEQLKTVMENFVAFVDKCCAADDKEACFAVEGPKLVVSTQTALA

Consider `CC(=O)OC[C@H]1O[C@@H](ON=C(C)CCN2CCc3nc(-c4ccccc4)c(-c4ccccc4)cc3C2)[C@H](OC(C)=O)[C@@H](OC(C)=O)[C@@H]1OC(C)=O`, for which the composite z-score with Albumin (Bos taurus) is 0.507; in [2] it was 0.12; in assay [3], -0.156; in assay [4] it was 0.16; in assay [5], 0.614; in assay [6] it was 0.717. Further, the composite z-score with Sam68 (KHDRBS1) stood at 1.3; in assay [7] it was 0.346; in assay [8], 0.878. Also, the composite Z-score in [1] was -0.0295 (inactive).
With `CC(C)=NOCc1ccc(-c2cc(-c3ccccc3)no2)cc1`, the composite z-score with Albumin (Bos taurus) was -0.205; in [2], -0.0984; in assay [3], -0.169; in [4], -0.145; in assay [5] it was -0.676; in [6], 0.0863. In addition, the values for the composite z-score (with Sam68 (KHDRBS1); in assay [7]; in assay [8]) were 0.059, 0.14 and 0.0293, respectively. Moreover, the composite Z-score in assay [1] is -0.0363 (inactive).
As to `Cc1cc2c(nc1C)CCCN2CC(O)CN1CCN(C)CC1` (stereo not given), the composite z-score is -0.562 with Albumin (Bos taurus); -0.0636 in assay [2]; -0.149 in assay [3]; 0.622 in [4]; 0.387 in assay [5]; 0.289 in assay [6]. In addition, the composite z-score in the assay with Sam68 (KHDRBS1) amounted to 0.693; in [7], 0.731; in assay [8], 1.02. The composite Z-score in assay [1] was 1.03 (inactive).
On to `CCCCC(=C=CC[C@H](O)c1ccccc1OCCO)C[C@H](O)COCc1ccccc1`, for which the composite z-score with Albumin (Bos taurus) is 0.355; in assay [2], -0.0362; in [3], -0.147; in [4], 0.669; in assay [5], 0.0513; in [6] it was 1.27. Moreover, the composite z-score in the assay with Sam68 (KHDRBS1) was -0.0664; in [7] it was -0.632; in [8] it was 0.874. In assay [1], the composite Z-score was 2.26 (inactive).
In the case of `CC(C)C[C@@H]1NC(=O)[C@H]2C[C@@H](C(=O)O)[C@@H](c3ccc(O)cc3)N2C1=O`, the composite z-score with Albumin (Bos taurus) is 0.111; in assay [2] it was -0.0311; in assay [3], -0.0586; in assay [4], 0.419; in assay [5] it was 0.666; in assay [6] it was -0.79. Moreover, the composite z-score with Sam68 (KHDRBS1) amounted to 0.62; in [7] it was 0.51; in assay [8] it was 0.684. In [1], the composite Z-score was -0.2 (inactive).
On to `C#CCCCON=C1C[C@@H](O)[C@@H](O)[C@@H]2[C@@H]3C(=O)N(Cc4ccccc4)C(=O)[C@@H]3CC[C@H]12`, for which the composite z-score was 0.344 with Albumin (Bos taurus); -0.056 in [2]; -0.2 in assay [3]; -0.009 in assay [4]; 0.363 in assay [5]; -0.316 in [6]. The composite z-score in the assay with Sam68 (KHDRBS1) was -0.0716; in [7], 0.477; in assay [8], 0.372. Besides, in assay [1], the composite Z-score was 0.497 (inactive).
Turning to `O=C1C2=CC[C@H]3C(=O)N(Cc4ccc5c(c4)OCO5)C(=O)[C@H]3[C@H]2[C@H](O)[C@@H]2O[C@H]12`, the composite z-score in the assay with Albumin (Bos taurus) is -0.176; in assay [2], -0.0229; in assay [3] it was -0.14; in assay [4], -0.0365; in [5], -0.142; in assay [6] it was 0.397. For the same compound, the figures for the composite z-score (with Sam68 (KHDRBS1); in assay [7]; in assay [8]) were 0.21, 0.529 and 0.534, respectively. Further, in [1], the composite Z-score is 0.0248 (inactive).
Take `COC(=O)[C@H]1COC(c2ccc(OCCCO)cc2)=N1`: the composite z-score in the assay with Albumin (Bos taurus) is 0.543; in assay [2], -0.16; in assay [3] it was -0.0942; in [4], 0.523; in [5], 2.38; in [6], 0.984. The composite z-score is -1.08 in the assay on Sam68 (KHDRBS1), -0.0157 in assay [7] and -0.588 in assay [8]. The composite Z-score in assay [1] is 0.0182 (inactive).
In the case of `CC(C)(C)OC(=O)CC[C@]1(C(N)=O)COC(c2ccc(OCCCO)cc2)=N1`, the composite z-score with Albumin (Bos taurus) came to 0.617; in [2] it was 0.324; in assay [3], 0.357; in assay [4], 0.983; in assay [5] it was 2.97; in [6] it was 1.44. In addition, the composite z-score is 1.21 with Sam68 (KHDRBS1), 0.0555 in assay [7] and -0.207 in assay [8]. Besides, the composite Z-score in [1] is 1.43 (inactive).
As for `O=C1[C@H]2[C@H]3[C@H](O)[C@H](O)CC(=NO[C@@H]4O[C@H](CO)[C@@H](O)[C@H](O)[C@H]4O)[C@H]3CC[C@H]2C(=O)N1Cc1ccccc1`, the composite z-score is -0.258 with Albumin (Bos taurus); 0.0145 in assay [2]; -0.127 in [3]; -0.457 in assay [4]; 0.904 in assay [5]; 0.0052 in [6]. Also, the values for the composite z-score (with Sam68 (KHDRBS1); in assay [7]; in assay [8]) were 1.32, -0.564 and 0.0723, respectively. Further, in [1], the composite Z-score was -0.304 (inactive).
As for `CC(C)C[C@@H]1NC(=O)[C@H]2C[C@@H](C(=O)NCCCCCCN(C)C)[C@@H](c3cccc(OCCO)c3)N2C1=O`, the composite z-score with Albumin (Bos taurus) was -0.615; in assay [2], 0.16; in assay [3], -0.153; in [4], 0.557; in assay [5], 2.81; in [6] it was 1.44. Further, the figures for the composite z-score (with Sam68 (KHDRBS1); in assay [7]; in assay [8]) were 1.31, 1.47 and 1.09, respectively. Also, in [1], the composite Z-score was 2.07 (inactive).
Turning to `COCCOC(=O)N1C(=O)[C@@]2(c3cc(C#Cc4ccc(OC)cc4)ccc31)[C@H](C(=O)N1CCN(c3ncccn3)CC1)[C@H]1C(=O)O[C@H](c3ccccc3)[C@H](c3ccccc3)N1[C@@H]2c1ccc(OCCO)cc1`, the composite z-score was -0.447 with Albumin (Bos taurus); 0.311 in assay [2]; 0.0966 in assay [3]; 0.31 in assay [4]; 1.1 in assay [5]; 0.634 in assay [6]. The results for the composite z-score (in the assay with Sam68 (KHDRBS1); in assay [7]; in [8]) were 0.556, 0.792 and 1.08, respectively. The composite Z-score in assay [1] was 0.549 (inactive).
As to `COc1ccccc1CN1C(=O)c2ccccc2[C@@H](C(=O)NCC(F)(F)F)[C@@H]1c1ccc(CO)cc1`, the composite z-score in the assay with Albumin (Bos taurus) is 0.522; in assay [2], -0.15; in assay [3] it was -0.167; in assay [4] it was 0.595; in assay [5], 0.839; in [6], 0.0761. Further, the composite z-score in the assay on Sam68 (KHDRBS1) was 1.33; in assay [7], -0.365; in assay [8] it was 0.721. In [1], the composite Z-score was -0.786 (inactive).
As for `COCCOC(=O)N1C(=O)[C@@]2(c3cc(C#Cc4ccc(OC)cc4)ccc31)[C@H](c1ccc(O)cc1)N1[C@H](c3ccccc3)[C@H](c3ccccc3)OC(=O)[C@H]1[C@@H]2C(N)=O`, the composite z-score with Albumin (Bos taurus) is 0.595; in assay [2], 0.357; in [3], -0.108; in assay [4], 0.48; in [5], 1.52; in assay [6], 0.364. Also, the composite z-score with Sam68 (KHDRBS1) was 1.29; in [7], 0.356; in assay [8], 1.12. Moreover, the composite Z-score in assay [1] was 0.0583 (inactive).
For the compound `C=CC[C@@H]1C=C[C@H](ON=C(C)CCN2CCc3nc(CC)c(CC)cc3C2)[C@@H](CO)O1`, the composite z-score was 0.7 with Albumin (Bos taurus); 0.325 in assay [2]; -0.131 in [3]; 0.221 in [4]; 0.226 in assay [5]; 0.38 in assay [6]. For the same compound, the results for the composite z-score (with Sam68 (KHDRBS1); in [7]; in [8]) were 0.822, 0.971 and -0.442, respectively. Further, the composite Z-score in assay [1] was -2.12 (inactive).
Take `CO[C@H]1O[C@H](CO)[C@@H](OC(=O)Nc2ccc(C#N)cc2)[C@H](OC(=O)c2cc3ccccc3[nH]2)[C@H]1OC(=O)c1cc2ccccc2[nH]1`: the composite z-score with Albumin (Bos taurus) is 0.904; in [2] it was 0.078; in [3], -0.0211; in [4], 0.627; in [5], 2.41; in assay [6], 1.5. Moreover, the composite z-score in the assay on Sam68 (KHDRBS1) came out at 1.31; in assay [7] it was 0.451; in assay [8], 1.13. Also, the composite Z-score in assay [1] is 1.79 (inactive).
On to `COc1ccc(OC[C@H]2Cc3c(-c4ccccc4)nc4c(c3CO2)CN(CCOc2ccccc2)CC4)cc1`, for which the composite z-score in the assay with Albumin (Bos taurus) was 0.445; in assay [2], 0.0562; in [3] it was -0.108; in assay [4] it was 0.234; in assay [5], 0.678; in [6], 0.379. In addition, the composite z-score with Sam68 (KHDRBS1) came out at 1.07; in [7], 0.419; in assay [8], 1.08. Moreover, the composite Z-score in [1] was 0.812 (inactive).

The values are drawn from PubChem BioAssay.
